Values joined by “and” are separate entries in the source; they are usually repeats but may differ in a detail not shown here. Equal values may be shown once. About 2,000 (36%) of roughly 5,500 compounds were called active. Not shown: some 18% with an inconclusive outcome. No stated cut-off is given here; in the data, active means normalized growth mostly below about 0.91 (no sharp cut-off); inconclusive means no clear call, values can overlap the other calls; inactive means mostly above about 0.92. Some of the results follow.
Assay: chemical genetic growth profiling, strain panel (AID 1159580);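 further: tested at 20 µM; growth read once vehicle control cultures reached saturation at 30 °C; 1 = growth at the plate median or of vehicle wells; lower values mean less growth of the strain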
Details: S. cerevisiae deletion strains, growth OD

Measured: normalized growth

CCOC(=O)[C@H](CCc1ccccc1)N[C@@H](C)C(=O)N1Cc2ccccc2C[C@H]1C(=O)O
inactive: locus YAL021C, strain ccr4, hits give low values 0.993 | locus YAL026C, strain drs2, hits give low values 0.981 | locus YAL030W, strain snc1, hits give low values 1 | locus YBL061C, strain skt5, hits give low values 0.99 | locus YBR009C, strain hhf1, hits give low values 1.02 | locus YBR021W, strain FUR4, hits give low values 1.01 | locus YBR023C, strain chs3, hits give low values 0.984 | locus YBR171W, strain sec66, hits give low values 0.997 | locus YBR229C, strain ROT2, hits give low values 1 | locus YBR231C, strain swc5, hits give low values 1 | locus YBR279W, strain paf1, hits give low values 0.98 | locus YCL011C, strain gbp2, hits give low values 0.998 | locus YCL016C, strain dcc1, hits give low values 0.963 | locus YCL029C, strain bik1, hits give low values 1.01 | locus YCL061C, strain MRC1, hits give low values 1.01 | locus YCL069W, strain vba3, hits give low values 0.986 | locus YCR088W, strain abp1, hits give low values 1 | locus YDL005C, strain med2, hits give low values 1.01 | locus YDL035C, strain GPR1, hits give low values 1.02 | locus YDL040C, strain nat1, hits give low values 1 | locus YDL074C, strain BRE1, hits give low values 0.996 | locus YDL101C, strain DUN1, hits give low values 1.01 | locus YDL134C, strain PPH21, hits give low values 1 | locus YDL185W, strain tfp1, hits give low values 1.01 | locus YDL192W, strain arf1, hits give low values 1.01 | locus YDR001C, strain nth1, hits give low values 1 | locus YDR069C, strain doa4, hits give low values 1 | locus YDR101C, strain arx1, hits give low values 0.999 | locus YDR137W, strain rgp1, hits give low values 0.983 | locus YDR159W, strain sac3, hits give low values 0.964 | locus YDR162C, strain NBP2, hits give low values 1.01 | locus YDR195W, strain ref2 0.965 | locus YDR297W, strain sur2, hits give low values 1.01 | locus YDR318W, strain mcm21, hits give low values 1.01 | locus YDR334W, strain swr1, hits give low values 1.02 | locus YDR335W, strain msn5, hits give low values 0.984 | locus YDR388W, hits give low values 1.01 | locus YDR392W, strain spt3, hits give low values 0.931 | locus YDR502C, strain sam2, hits give low values 1.03 | locus YEL003W, strain gim4, hits give low values 1.02 | locus YEL037C, strain rad23, hits give low values 1.01 | locus YEL061C, strain CIN8 (second series), hits give low values 1.03 | locus YEL061C, strain CIN8, hits give low values 1.01 | locus YER015W, strain faa2, hits give low values 1.01 | locus YER016W, strain bim1, hits give low values 1.02 | locus YER110C, hits give low values 1.01 | locus YER111C, strain swi4, hits give low values 0.989 | locus YER155C, strain BEM2 (second series), hits give low values 1.06 | locus YER155C, strain BEM2, hits give low values 0.995 | locus YER167W, strain BCK2, hits give low values 1.01 | locus YFR010W, strain ubp6, hits give low values 0.998 | locus YGL078C, strain dbp3, hits give low values 1.01 | locus YGL086W, strain mad1, hits give low values 1 | locus YGL167C, strain pmr1, hits give low values 1 | locus YGL173C, strain kem1, hits give low values 0.993 | locus YGL227W, strain vid30, hits give low values 0.986 | locus YGL240W, strain doc1, hits give low values 1.02 | locus YGL248W, strain PDE1, hits give low values 1 | locus YGL253W, strain hxk2, hits give low values 0.926 | locus YGR078C, strain PAC10, hits give low values 1 | locus YGR135W, strain pre9, hits give low values 1.03 | locus YGR229C, strain SMI1, hits give low values 1.02 | locus YGR252W, strain gcn5, hits give low values 0.999 | locus YHR013C, strain ard1, hits give low values 0.953 | locus YHR027C, strain rpn1, hits give low values 1.01 | locus YHR030C, strain SLT2, hits give low values 1.01 and 0.988 | locus YHR079C, strain IRE1 (second series), hits give low values 1.01 | locus YHR079C, strain IRE1, hits give low values 0.976 | locus YHR094C, strain hxt1, hits give low values 1 | locus YHR129C, strain ARP1, hits give low values 1 | locus YHR142W, strain chs7, hits give low values 0.935 | locus YHR200W, strain rpn10, hits give low values 1.01 | locus YIL066C, strain RNR3, hits give low values 1.01 | locus YIL073C, strain SPO22, hits give low values 1.08 | locus YIL125W, strain kgd1, hits give low values 1 | locus YIR030C, strain dcg1, hits give low values 1.01 | locus YJL092W, strain hpr5, hits give low values 1.01 | locus YJL095W, strain BCK1 (second series), hits give low values 1.01 | locus YJL095W, strain BCK1, hits give low values 0.988 and 0.991 | locus YJL115W, strain asf1, hits give low values 1.01 | locus YJL129C, strain trk1, hits give low values 0.983 | locus YJL134W, strain LCB3, hits give low values 1.01 | locus YJL154C, strain vps35, hits give low values 1.02 | locus YJL164C, strain tpk1, hits give low values 1 | locus YJL166W, strain qcr8, hits give low values 1.03 | locus YJL168C, strain set2, hits give low values 1.01 | locus YJL187C, strain SWE1 (second series), hits give low values 1 | locus YJL187C, strain SWE1, hits give low values 1.01

From PubChem BioAssay AID1159580 (chemical genetic matrix, 2015)
